Assay results taken from paper PMC4336329 (PLoS ONE, 2015).
About 14,000 (4.5%) of roughly 310,000 compounds showed an effect of 50% or more. Effects have a minus sign here. What follows is part of a selection rich in strong results, with near analogues and random picks from the rest.

target: human ether-à-go-go-related gene (hERG) potassium channel (human, UniProt Q12809); test: primary screen, population patch clamp on CHO cells stably expressing hERG; higher = less effect of the substance
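Note: peak tail current of the secondary pulse compared with the same well before compound.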

human ether-à-go-go-related gene (hERG) potassium channel, sequence (Q12809 whole entry, looked up): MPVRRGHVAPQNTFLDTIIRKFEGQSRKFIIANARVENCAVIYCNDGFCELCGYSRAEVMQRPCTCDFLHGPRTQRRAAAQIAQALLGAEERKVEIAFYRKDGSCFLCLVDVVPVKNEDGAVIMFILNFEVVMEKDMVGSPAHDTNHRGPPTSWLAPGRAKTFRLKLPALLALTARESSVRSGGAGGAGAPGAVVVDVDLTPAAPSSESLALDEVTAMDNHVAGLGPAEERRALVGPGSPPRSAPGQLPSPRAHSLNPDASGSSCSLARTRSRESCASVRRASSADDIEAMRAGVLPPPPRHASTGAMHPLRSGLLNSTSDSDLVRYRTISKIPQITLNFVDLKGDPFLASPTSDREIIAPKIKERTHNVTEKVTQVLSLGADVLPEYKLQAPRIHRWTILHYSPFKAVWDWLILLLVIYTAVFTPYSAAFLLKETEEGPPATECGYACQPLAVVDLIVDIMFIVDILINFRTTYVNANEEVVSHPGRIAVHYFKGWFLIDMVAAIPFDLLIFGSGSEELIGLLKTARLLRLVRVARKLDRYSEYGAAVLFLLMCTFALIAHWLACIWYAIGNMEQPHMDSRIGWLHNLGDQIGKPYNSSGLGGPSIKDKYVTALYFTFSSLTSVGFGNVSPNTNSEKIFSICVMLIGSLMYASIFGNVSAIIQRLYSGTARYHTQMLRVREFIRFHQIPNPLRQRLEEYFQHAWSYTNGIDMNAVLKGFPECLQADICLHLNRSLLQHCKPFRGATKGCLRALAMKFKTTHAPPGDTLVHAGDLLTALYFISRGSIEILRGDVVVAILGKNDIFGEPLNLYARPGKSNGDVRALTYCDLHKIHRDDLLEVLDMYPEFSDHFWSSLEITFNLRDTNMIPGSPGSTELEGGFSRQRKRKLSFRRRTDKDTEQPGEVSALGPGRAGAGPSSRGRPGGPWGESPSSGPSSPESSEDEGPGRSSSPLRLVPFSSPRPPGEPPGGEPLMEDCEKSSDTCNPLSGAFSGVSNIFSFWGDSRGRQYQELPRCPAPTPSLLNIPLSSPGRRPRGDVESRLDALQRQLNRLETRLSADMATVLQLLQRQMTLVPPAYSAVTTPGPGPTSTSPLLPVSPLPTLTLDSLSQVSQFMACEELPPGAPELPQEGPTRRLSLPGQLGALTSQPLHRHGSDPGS

Compared with `Cc1ccc(N(Cc2cc3ccccc3[nH]c2=O)C(=O)c2cccs2)cc1C`, `Cc1ccc(NC(=O)C2CCCN(S(=O)(=O)c3ccc4[nH]c(=O)ccc4c3)C2)c(C)c1` (stereo not shown) is lower in “hERG current change (%, negative = inhibition) at 10uM” value: 9.8% for the first, 3.65% for the second.

Going from `O=C(NNc1ccc(Cl)cc1)C1CCC1` to `O=C(Nc1ccc(Cl)cc1)c1ccc2c(=O)n3c(nc2c1)CCCCC3`, the “hERG current change (%, negative = inhibition) at 10uM” value falls from 16.6% to -32.5%.

Going from `Cc1cc(C)cc(OCC(=O)O/N=C(\N)c2ccccc2Cl)c1` to `CCOC(=O)c1ccccc1NC(=O)c1ccc2c(=O)n3c(nc2c1)CCCCC3`, the “hERG current change (%, negative = inhibition) at 10uM” value falls from -13.6% to -41.3%.

Going from `CCOc1cc(/C=C(\C#N)C(N)=O)ccc1OCc1c(C)no[n+]1[O-]` to `CCc1noc(C)c1C(=O)OCC(=O)c1ccc(OC)c(OC)c1`, the “hERG current change (%, negative = inhibition) at 10uM” value falls from -0.204% to -5.3%.

Compared with `Cc1cc(C)n(-c2ccc(C(F)(F)F)cc2[N+](=O)[O-])n1`, `Cc1nn(C)c(N)c1-c1ccccc1` is higher in “hERG current change (%, negative = inhibition) at 10uM” value: 1.78% for the first, 25.4% for the second.

Compared with `CCCn1c2ccccc2c2cnn(CC(=O)NCCCN3CCCCC3)c(=O)c21`, `Cc1ccc(C)c(Cn2c3ccccc3c3cnn(CC(=O)NCCCN4CCCCC4)c(=O)c32)c1` is lower in “hERG current change (%, negative = inhibition) at 10uM” value: -53.4% for the first, -71.9% for the second.

Going from `O=C(Cn1ncc2c3ccccc3n(Cc3ccccc3)c2c1=O)NCCCN1CCCC1` to `O=C(Cn1ncc2c3ccccc3n(Cc3ccccc3)c2c1=O)NCCCN1CCCC1=O`, the “hERG current change (%, negative = inhibition) at 10uM” value rises from -72.5% to -29.8%.

Compared with `CCCn1c2ccccc2c2cnn(CC(=O)NC3CCC(C)CC3)c(=O)c21` (stereo not shown), `CCCn1c2ccccc2c2cnn(CC(=O)NC3CCCCC3)c(=O)c21` is lower in “hERG current change (%, negative = inhibition) at 10uM” value: 9.11% for the first, 2.23% for the second.

First: O=C(Cn1ncc2c3ccccc3n(Cc3ccc(Cl)cc3)c2c1=O)NCCCN1CCCC1=O
Second: Cc1ccccc1Cn1c2ccccc2c2cnn(CC(=O)NCCCN3CCN(C)CC3)c(=O)c21
The “hERG current change (%, negative = inhibition) at 10uM” value of the first is lower: -34.5% for the first, -3.23% for the second.

Compared with `Cc1ccc(C)c(Cn2c3ccccc3c3cnn(CC(=O)NCCCN4CCOCC4)c(=O)c32)c1`, `CCCn1c2ccccc2c2cnn(CC(=O)NC3CCN(Cc4ccccc4)CC3)c(=O)c21` is lower in “hERG current change (%, negative = inhibition) at 10uM” value: -49.7% for the first, -55.1% for the second.

Compared with `Cc1ccccc1N(C(=O)c1csnn1)C(C(=O)NC1CCCCC1)c1ccncc1` (stereo not shown), `O=C(NC1CCN(C(=O)c2cccs2)CC1)c1ccccc1` is lower in “hERG current change (%, negative = inhibition) at 10uM” value: 10.7% for the first, -19.3% for the second.

Going from `CN(C)S(=O)(=O)c1cc(NC(=O)CN2CCOCC2)ccc1Cl` to `CCNc1ccc(C(=O)OCC)cc1NC(=O)c1cc(S(=O)(=O)N2CCOCC2)ccc1C`, the “hERG current change (%, negative = inhibition) at 10uM” value falls from 17.7% to -10.9%.

First: COc1ccc(NC(=O)c2sc3nc(C)nc(N4CCN(c5ccccn5)CC4)c3c2C)cc1Cl
Second: O=C(c1ccccc1)N1CCN(c2ncnc3c(-c4ccccc4)nsc23)CC1
The “hERG current change (%, negative = inhibition) at 10uM” value of the first is lower: -3.04% for the first, 6.38% for the second.

Going from `Cc1oc2cc(O)cc(O)c2c(=O)c1-c1ccc2c(c1)OCCCO2` to `COC(=O)c1ccc2c(=O)n(Cc3ccc4c(c3)OCO4)c(=S)[nH]c2c1`, the “hERG current change (%, negative = inhibition) at 10uM” value rises from 3.88% to 16.3%.

Going from `O=C(NC1CCCCCCC1)C1CCN(S(=O)(=O)N2CCCC2)CC1` to `O=C(NC1CCCCCC1)c1ccc2c(=O)n3c(nc2c1)CCCCC3`, the “hERG current change (%, negative = inhibition) at 10uM” value falls from -2.62% to -51%.

Going from `O=C(CNC(=O)c1ccco1)OCC(=O)c1ccc([N+](=O)[O-])cc1` to `CN(C(=O)COC(=O)CSc1cc(Cl)ccc1Cl)c1c(N)n(Cc2ccccc2)c(=O)[nH]c1=O`, the “hERG current change (%, negative = inhibition) at 10uM” value falls from 11.9% to -0.021%.

First: CC(=O)c1ccc(NC(=O)c2ccc3c(=O)n4c(nc3c2)CCCCC4)cc1
Second: CC(=O)c1cccc(NC(=O)c2ccc3c(=O)n4c(nc3c2)CCCCC4)c1
The “hERG current change (%, negative = inhibition) at 10uM” value of the first is higher: -5.23% for the first, -75.5% for the second.

Compared with `COc1ccc(NC(=O)c2ccc3c(=O)n4c(nc3c2)CCCCC4)cc1`, `CCOc1ccc(NC(=O)c2ccc3c(=O)n4c(nc3c2)CCCCC4)cc1` is higher in “hERG current change (%, negative = inhibition) at 10uM” value: -40% for the first, 19.5% for the second.

First: CCc1ccc(C(=O)NNC(=O)c2ccc3c(=O)n4c(nc3c2)CCC4)cc1
Second: CCc1ccc(NC(=O)c2ccc3c(=O)n4c(nc3c2)CCCCC4)cc1
The “hERG current change (%, negative = inhibition) at 10uM” value of the first is higher: 5.5% for the first, -46.8% for the second.

First: O=C(Nc1ccc(F)cc1)c1ccc2c(=O)n3c(nc2c1)CCCCC3
Second: CCc1cccc(NC(=O)c2ccc3c(=O)n4c(nc3c2)CCCCC4)c1
The “hERG current change (%, negative = inhibition) at 10uM” value of the first is higher: -51.8% for the first, -76.6% for the second.

Compared with `CCN(CC)C(=O)c1cccc(NC(=O)c2ccc3c(=O)n4c(nc3c2)CCC4)c1`, `CCOc1ccccc1NC(=O)c1ccc2c(=O)n3c(nc2c1)CCCCC3` is lower in “hERG current change (%, negative = inhibition) at 10uM” value: -10.7% for the first, -58.6% for the second.

Going from `Cc1cccc(C)c1N(CC(=O)N(C)Cc1ccccc1)S(C)(=O)=O` to `Cc1ccc(S(=O)(=O)Nc2cccc(-n3cnnn3)c2)cc1C(=O)O`, the “hERG current change (%, negative = inhibition) at 10uM” value falls from 3.99% to 3.97%.

`CCn1c2ccccc2c2cc(NC(=O)CSc3nnc(-c4ccc(OC)cc4)n3N)ccc21` and `Cc1nn(-c2ccccc2)c2nc(=O)n(-c3ccccc3)cc12` are the same in “hERG current change (%, negative = inhibition) at 10uM” value: -10.9% for the first, -10.9% for the second.

Compared with `O=S(=O)(c1ccc2ccccc2c1)N1CCN(S(=O)(=O)N2CCOCC2)CC1`, `CCOC(=O)N1CCC(NC(=O)c2ccc3c(=O)n4c(nc3c2)CCCC4)CC1` is higher in “hERG current change (%, negative = inhibition) at 10uM” value: -0.31% for the first, 12% for the second.

First: COC(=O)c1cc(N=CC2=C(O)CC(C)(C)CC2=O)cc(C(=O)OC)c1
Second: Cc1nc2ccccc2c(=O)n1/N=C/c1ccc(O)cc1
The “hERG current change (%, negative = inhibition) at 10uM” value of the first is lower: -16.3% for the first, 10.9% for the second.

First: O=C(c1ccc2c(=O)n3c(nc2c1)CCCCC3)N1CCCCC1
Second: Cn1c(SCC(=O)N2CCCC2)nnc1-c1cccs1
The “hERG current change (%, negative = inhibition) at 10uM” value of the first is higher: 17.5% for the first, 4.73% for the second.

First: C[C@H]1CN=C(Nc2ccccc2)N1CCC1CCCCC1
Second: C[C@H]1CN=C(Nc2ccccc2)N1CCC1CCCC1
The “hERG current change (%, negative = inhibition) at 10uM” value of the first is lower: -46.8% for the first, -10.6% for the second.

First: C[C@H]1CN=C(Nc2ccccc2)N1CCCC1CCCC1
Second: C[C@H]1CN=C(Nc2ccccc2)N1CCCC1CCCCC1
The “hERG current change (%, negative = inhibition) at 10uM” value of the first is higher: -58.7% for the first, -62.2% for the second.

Going from `C[C@H]1CN=C(Nc2ccccc2)N1CC1CCCCCC1` to `C[C@H]1CN=C(Nc2ccccc2)N1CC1CCCCC1`, the “hERG current change (%, negative = inhibition) at 10uM” value rises from -24.5% to 0.474%.
